Screen size: about 1,200 compounds; about 65 (5%) were called active.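 How the source made its calls: active means at either tested dose, response and 90th-percentile vesicle-stain brightness of CD8 cells under set limits and under 9% cells vesicle-bound; inactive means the rest.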 This excerpt belongs to a sample that is enriched for actives.

The experiment can be described thus: modulators of CD8 T cell-vesicle binding, confirmation, cherry-picked primary hits, two concentrations (AID 2810).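 On percent response (vesicle binding): ratio of mean FL2 vesicle stain of CD8+ cells to that row's control.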 To be noted: 2C CD8+ T cell-vesicle binding, flow cytometry; for double positive events: CD8+/vesicle+ events.
The mark [1] stands for this setting: at 15.4 µM, stronger effect = lower value.

With `CCCCCCCCn1c2c(c(=N)c3c1CCC3)CCCC2`, the double positive events (at 7.7 µM) was 1.8% and the double positive events under setting [1] was 5.8%. Further, the percent response (vesicle binding) by setting is: under setting [1], 46.9% (active); (response, at 7.7 µM) 54.6%.
On the same counts, the results for `Cc1ccc(CSc2ccc(S(=O)(=O)N3CCCC3)cn2)cc1` are 8.3%, 18%, 92.4% (inactive) and 237%.
On the same counts, the results for `O=C(c1ccccc1Cl)N1CCCC(c2nc3c(nnn3Cc3ccccc3)c(=O)[nH]2)C1` (centres undefined) are 9.2%, 17.6%, 132% (inactive) and 181%.
On the same counts, the results for `Cc1ccc(C(=O)OCC(=O)NC2CCCCC2)o1` are 35.5%, 14%, 244% (inactive) and 265%.
In turn, `CN(C)S(=O)(=O)c1ccc(NC(=O)c2ccc([N+](=O)[O-])cc2)cc1` displayed a double positive events (at 7.7 µM) of 25.4% and a double positive events under setting [1] of 22.8%. For the same compound, the percent response (vesicle binding) is 217% (inactive) under setting [1] and 312% (response, at 7.7 µM).
In the same order, the values of `CS(=O)(=O)NCc1ccccc1Br` are 31%, 2.7%, 34% (active) and 371%.
On the same counts, the results for `Cc1ccc(S(=O)(=O)N(C)CC(=O)Nc2nc3ccccc3s2)cc1` are 30.7%, 26.8%, 351% (inactive) and 371%.
In the same order, the values of `COc1ccc([C@H]2CC(=O)C=C(c3cc(F)ccc3OC)C2)cc1` are 19.1%, 16.3%, 198% (inactive) and 138%.
In the case of `CCN1CCN(c2ccc(S(=O)(=O)N3CCCCC3)cc2NC(=O)c2cccc(C)c2[N+](=O)[O-])CC1`, the double positive events is, setting by setting: (at 7.7 µM) 31.1%; under setting [1], 37.1%. Further, the percent response (vesicle binding) was 238% (inactive) under setting [1] and 406% (response, at 7.7 µM).
On the same counts, the results for `O=C(CSCCO)N1CCc2ccccc21` are 9.8%, 26%, 310% (inactive) and 415%.
In the same order, the values of `O=C(Cn1cc(C(F)(F)F)cc(Cl)c1=O)NCCc1ccc(Cl)cc1Cl` are 11.1%, 1.7%, 16.3% (active) and 149%.
In the same order, the values of `Cc1ccc(-n2ncc3c(N4CCCC(C)C4)ncnc32)c(C)c1` (centres undefined) are 15.4%, 13.3%, 312% (inactive) and 283%.
Turning to `CCOc1ccc(-c2nc(N)ncc2-c2ccccc2)c(O)c1`, the double positive events is 4.3% (at 7.7 µM) and 34.2% under setting [1]. In addition, the percent response (vesicle binding) is 276% (active) under setting [1] and 51.6% (response, at 7.7 µM).
In the case of `CSc1ccccc1NC(=O)CN(C)C(=O)c1ccc2c(c1)OCCO2`, the double positive events reads like this: (at 7.7 µM) 45.7%; under setting [1], 7.6%. The percent response (vesicle binding) is 133% (inactive) under setting [1] and 295% (response, at 7.7 µM).
On the same counts, the results for `CCOc1ccccc1NC(=O)CN(c1ccc(C)cc1)S(=O)(=O)c1c(C)noc1C` are 30.1%, 16.7%, 129% (inactive) and 502%.
In the same order, the values of `Cc1ccc(C(=O)NCc2ccco2)o1` are 10.5%, 20.1%, 586% (inactive) and 368%.
On the same counts, the results for `COc1ccccc1CNC(=O)c1ccc(N(C)S(=O)(=O)c2ccc(C)cc2)cc1` are 17.5%, 5.4%, 41.2% (active) and 152%.
In the case of `O=C(NCc1cccnc1)C(=O)NCC(c1ccco1)N1CCN(c2ccccc2)CC1` (centres undefined), the double positive events was 20.2% (at 7.7 µM) and 6.1% under setting [1]. The percent response (vesicle binding) runs as follows: under setting [1], 135% (inactive); (response, at 7.7 µM) 202%.
On the same counts, the results for `O=C(/C=C/c1ccccc1)OCC(=O)c1ccc[nH]1` are 14.3%, 30.2%, 439% (inactive) and 424%.
On the same counts, the results for `COc1ccc(C(=O)CSc2nnc(CNC(=O)c3ccc(OC)c(OC)c3)n2C)cc1` are 7.6%, 15.6%, 136% (inactive) and 300%.
Take `CC(Sc1nc2ccccc2s1)C(=O)Nc1ccc2c(c1)OCO2` (centres undefined): the double positive events (at 7.7 µM) is 9% and the double positive events under setting [1] came to 28%. In addition, the percent response (vesicle binding) is, setting by setting: under setting [1], 533% (inactive); (response, at 7.7 µM) 344%.
As for `COc1ccc(/C=C2\SC(N3CCc4ccccc4C3)=NC2=O)cc1OC`, the double positive events reads like this: (at 7.7 µM) 22.6%; under setting [1], 2.9%. Moreover, the percent response (vesicle binding) by setting is: under setting [1], 42% (active); (response, at 7.7 µM) 201%.
For the compound `COc1ccc(C2(O)CCN(CCCCOc3ccccc3)CC2)cc1`, the double positive events was found to be 12.9% (at 7.7 µM) and 31.8% under setting [1]. Also, the percent response (vesicle binding) is 292% (inactive) under setting [1] and 174% (response, at 7.7 µM).
Turning to `COc1ccc(NCC(O)Cn2c(C)c(C)c3ccccc32)cc1` (centres undefined), the double positive events was 11.5% (at 7.7 µM) and 16.3% under setting [1]. Further, the percent response (vesicle binding) reads like this: under setting [1], 63.6% (inactive); (response, at 7.7 µM) 101%.
On the same counts, the results for `CCOC(=O)c1c(NC(=O)CN2C(=O)NC3(CCC(C)CC3)C2=O)sc(C)c1-c1ccc(C)cc1` (centres undefined) are 33.5%, 23.6%, 559% (inactive) and 363%.
Compound `CC(C)NC(=O)NC(=O)COC(=O)c1ccc(F)cc1F` registered a double positive events (at 7.7 µM) of 29.2% and a double positive events under setting [1] of 19.1%. In addition, the percent response (vesicle binding) by setting is: under setting [1], 385% (inactive); (response, at 7.7 µM) 423%.
In the same order, the values of `CCOc1ccccc1NC(=O)c1ccc(CN2CCc3ccccc3C2)cc1` are 11.5%, 30%, 739% (inactive) and 110%.
On the same counts, the results for `O=C(c1ccc(Cn2c(=S)[nH]c3ccccc3c2=O)cc1)N1CCN(c2ccccn2)CC1` are 8.9%, 7%, 222% (inactive) and 465%.
In the same order, the values of `Cc1cc(C)c(C(=O)N2CCCC(N3CCN(c4ccc(F)cc4)CC3)C2)o1` (centres undefined) are 39.2%, 14.9%, 236% (inactive) and 688%.
The compound `COc1cc(F)c(C2=CC(=O)C[C@H](c3ccc(F)cc3)C2)cc1F` registered a double positive events (at 7.7 µM) of 24.2% and a double positive events under setting [1] of 13.4%. In addition, the percent response (vesicle binding) under setting [1] is 170% (inactive) and the percent response (vesicle binding) (response, at 7.7 µM) came out at 320%.
On the same counts, the results for `COCCN1C(=O)C(=O)/C(=C(/O)c2cccc(OC)c2)C1c1ccc(C)o1` (centres undefined) are 12.5%, 16.5%, 205% (inactive) and 173%.

The values above are taken from PubChem BioAssay AID2810 (NMMLSC, 2010).
